Hit rate of the full screen: of about 16,000 compounds, about 2,600 (16%) were called active. Not shown: some 20% with an inconclusive outcome. Calls follow the shape of the dose curve; as a rule, active = well fitted curve in the direction sought with a large enough effect; inconclusive = small, poorly fitted or top-dose-only effect, or effect the other way; inactive = no such curve, though single readings can be large or run the other way. Only a sample is shown.
The compounds below were run against Cytochrome P450 2D6 (Homo sapiens) (UniProt P10635) (assay: Cytochrome panel assay with activity outcomes). Details: recombinant CYP, pro-luciferin dealkylation, luminescence, p450-cyp2d6; series mostly up to 57.1 µM; activity, negative = inhibition: at the top concentration.
% is scaled to controls: 0 for no effect and ±100 for the full control effect.

Chain of Cytochrome P450 2D6 (Homo sapiens) (P10635 whole entry, looked up): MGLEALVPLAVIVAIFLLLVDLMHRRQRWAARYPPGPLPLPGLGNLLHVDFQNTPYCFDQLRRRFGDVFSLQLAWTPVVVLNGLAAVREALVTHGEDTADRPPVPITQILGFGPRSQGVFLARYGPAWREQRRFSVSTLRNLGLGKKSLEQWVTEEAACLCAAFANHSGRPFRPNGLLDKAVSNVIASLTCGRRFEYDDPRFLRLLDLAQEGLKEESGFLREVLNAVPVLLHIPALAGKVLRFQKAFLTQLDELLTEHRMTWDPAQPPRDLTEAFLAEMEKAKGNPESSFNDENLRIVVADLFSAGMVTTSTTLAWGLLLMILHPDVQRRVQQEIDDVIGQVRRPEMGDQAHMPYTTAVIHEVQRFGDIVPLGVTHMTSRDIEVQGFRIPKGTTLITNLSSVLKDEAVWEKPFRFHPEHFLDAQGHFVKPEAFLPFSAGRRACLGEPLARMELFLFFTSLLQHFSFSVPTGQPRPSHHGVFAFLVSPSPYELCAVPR

Structure (SMILES)	activity, negative = inhibition	AC50
Cc1cc(C)n(C(=O)c2cc3c(s2)CCCC3)n1	-10.8% (inactive)	–
Cc1ccc(C)c(N/C(N)=N/c2nc(C)cc(C)n2)c1	–	0.794 µM (active)
COCCNC(=O)CSc1nc2ccc(N3CCOCC3)cc2c(=O)n1Cc1ccc(OC)cc1	-6.47% (inactive)	–
CSc1nc2ccccc2cc1/C=C(\C#N)c1cccc(Cl)c1	-24.3% (inactive)	–
COCCn1c(=O)c(-c2cc(F)cc(F)c2)nc2cnc(OC)nc21	2.08% (inactive)	–
Cc1cccc(Nc2cc(Cl)nc(SCC(=O)O)n2)c1C	–	3.16 µM (active)
c1ccc2c(CC3=NCCN3)cccc2c1	–	7.94 µM (active)
CC12CC[C@@H]3c4ccc(OP(=O)(O)O)cc4CCC3C1CCC2=O (stereo partly drawn)	0.651% [at 11.4 µM] (inactive)	–
C=CCn1c(SCC(=O)NC2CCCCC2)nnc1C1CCCCC1	-0.906% (inactive)	–
O=C(N/N=C/c1ccc2cccc(OCc3ccccc3)c2n1)c1ccc(Br)cc1	-17% (inactive)	–
CN(C)CCNC(=O)c1cc(Br)ccc1Cl	-18.4% (inactive)	–
O=c1[nH]c2cc(Cl)ccc2c(O)c1-c1cccc(Oc2ccccc2)c1	–	6.31 µM (active)
Cc1cc(C)c(-c2noc(C(=O)OC(C)(C)C)c2C(=O)OC(C)(C)C)c(C)c1	-5.04% (inactive)	–
CCN(CC)c1cc(C)c2cc(NC(=O)CNC(C)=O)ccc2n1	-22.7% (inactive)	–
CS(=O)(=O)N1CCC2(CCN(C(c3ccccc3)c3ccccc3)CC2)CC1	–	3.16 µM (active)
CCOC(=O)c1[nH]c2cc3c(cc2c1NC(=O)CN1CCc2ccccc2C1)OCO3	–	3.55 µM (active)
CCOC(=O)c1c(NC(=O)c2ccc(S(=O)(=O)N3CCOCC3)cc2)sc2c1CCN(C)C2	-15.6% (inactive)	–
CSc1cccc(NC(=O)OC2CCCCCCCCCCC2)c1	10.7% [at 11.4 µM] (inactive)	–
COc1ccc(S(=O)(=O)N(CC(=O)NCC2CCCO2)c2ccc(F)cc2)cc1OC (stereo not drawn)	-5.47% (inactive)	–
Cc1cnc(CNc2cc(-c3ccc(C(=O)N(C)C)cc3)ncn2)cn1	8.03% (inactive)	–
C/C(=N/Nc1ccc2ccccc2n1)c1ccccc1O	–	0.794 µM (active)
CC(=O)Nc1ccc(NC(=O)CC2Nc3cccc4cccc(c34)NC2=O)cc1 (stereo not drawn)	-14.1% (inactive)	–
CC(=O)Nc1ccc(Nc2ncc([N+](=O)[O-])c(Nc3ccc(NC(C)=O)cc3)n2)cc1	-4.74% (inactive)	–
O=C(O)/C=C\C(=O)Nc1ncn[nH]1	3.54% [at 11.4 µM] (inactive)	–
O=c1c(Cc2ccccc2)c(O)nc2n1CCS2	16% (inactive)	–
CNC(=O)NC(=O)CSc1nnc(-c2ccco2)n1Cc1ccccc1	-9.65% (inactive)	–
COC(=O)C1=C(NC(=O)c2cccc(OC)c2)CCS1	-19.5% (inactive)	–

Structure (SMILES)	activity, negative = inhibition	AC50
CCCOc1ccccc1C1CC(=O)NC(C)=C1C(=O)OCC(C)C (stereo not drawn)	34.2% (inactive)	–
Cc1ccc(-n2nc(C)c3c2OC(N)=C(C#N)C3c2ccco2)cc1 (stereo not drawn)	-22.5% (inactive)	–
COCC(=O)O[C@]1(CCN(C)CCCc2nc3ccccc3[nH]2)CCc2cc(F)ccc2[C@@H]1C(C)C	–	0.316 µM (active)
CC1(CCC#N)N=C(SCCC#N)N(c2ccccc2)C1=O (stereo not drawn)	14.5% (inactive)	–
CC(=O)N1CCC[C@@]2(CCN(Cc3nccs3)C2)C1	2.01% (inactive)	–
NC(N)=N/N=C(/c1ccccc1)c1ccc(O)cc1O	–	1.26 µM (active)
Cc1noc(C)c1C(=O)N1CCC[C@@]2(CCN(C(=O)Nc3cccc(F)c3)C2)C1	1.31% (inactive)	–
CCOC(=O)c1ccc(-c2ccc(CO)o2)cc1	-15% (inactive)	–
Cc1c(NC(=O)/C=C/C(=O)O)cccc1[N+](=O)[O-]	0.595% (inactive)	–
COc1ccc(-n2c(=O)c(-c3cccc(C#N)c3)nc3cnc(N4CCNCC4)nc32)cc1	-4.03% (inactive)	–
Cc1nc2ncnn2c(C)c1CCC(=O)NC(C)c1ccc2c(c1)OCCO2 (stereo not drawn)	0.727% (inactive)	–
Oc1ccc(Cl)cc1Cc1cc(Cl)cc(Cc2cc(Cl)ccc2O)c1O	-10.5% [at 11.4 µM] (inactive)	–
C[C@H]1CC[C@H]2C(=O)N3[C@H](c4ccc(Br)cc4)[C@@H](C)CC[C@H]3C(=O)N2[C@@H]1c1ccc(Br)cc1	-7.03% [at 11.4 µM] (inactive)	–
Cc1sc2c(c1C)c(=O)n(-c1ccccc1)c1nnc(C)n21	-7.69% (inactive)	–
O=C(Nn1cc(C(=O)N2CCN(c3ccccc3F)CC2)c2ccccc2c1=O)c1cnccn1	-6.56% (inactive)	–
O=c1c(-c2ccccc2)nc2cncnc2n1Cc1ccccc1Cl	-6.57% (inactive)	–
CCOc1ccc(-n2c(SCC(=O)Nc3ccc(OC)cc3OC)nc3c(c2=O)SCC3)cc1	–	2.24 µM (active)
CCOC(=O)N1CCN(C(=O)CSCc2ccc(Cl)cc2)CC1	-16% (inactive)	–
CCOC(=O)C(CC)(CC)C(=O)/C=C/c1ccc(Br)cc1	6.41% (inactive)	–
O=S(=O)(O)c1cc(O)c2c(N=Cc3ccccc3O)cc(S(=O)(=O)O)cc2c1	-8.82% [at 11.4 µM] (inactive)	–
CCS(=O)(=O)N1CCC(C(=O)NCCCOC)CC1	-5% (inactive)	–
C[C@@H](CN1CCC(Cc2ccccc2)CC1)[C@H](O)c1ccc(O)cc1	–	1 µM (active)
CCCCC(=O)NC(Nc1cc(C)ccn1)(C(=O)OCC)C(F)(F)F (stereo not drawn)	-6.47% (inactive)	–
CC(C)CNc1nc(N)[nH]c(=O)c1NC=O	-2.42% [at 11.4 µM] (inactive)	–
COc1ccc(-c2nc3cnc(N4CCN(C)CC4)nc3n(C)c2=O)cc1	-1.16% (inactive)	–
COc1cccc(/C=N/Nc2nc(N3CCCC3)nc(N3CCCC3)n2)c1O	13.7% (inactive)	–

From PubChem BioAssay AID1851 (National Center for Advancing Translational Sciences (NCATS), 2009)
